Test results: PubChem BioAssay AID1851 (National Center for Advancing Translational Sciences (NCATS), 2009)
Where “and” joins values, the source holds several entries; their conditions need not be identical. Identical values can stand only once. In all, about 16,000 compounds went through this assay and about 5,700 (36%) were called active. Roughly 24% stayed inconclusive and do not appear here. The list shows a part of the results. A number with no mark means an inactive call. The call rests on the fitted dose curve; in most records, active means well fitted curve in the direction sought with a large enough effect; inconclusive means small, poorly fitted or top-dose-only effect, or effect the other way; inactive means no such curve, though single readings can be large or run the other way.

molecular target: Cytochrome P450 1A2 (Homo sapiens) (UniProt P05177); test: Cytochrome panel assay with activity outcomes; settings: recombinant CYP, pro-luciferin dealkylation, luminescence, p450-cyp1a2; series mostly up to 57.1 µM; activity, negative = inhibition: at the top concentration
Sequence (P05177 whole entry, looked up): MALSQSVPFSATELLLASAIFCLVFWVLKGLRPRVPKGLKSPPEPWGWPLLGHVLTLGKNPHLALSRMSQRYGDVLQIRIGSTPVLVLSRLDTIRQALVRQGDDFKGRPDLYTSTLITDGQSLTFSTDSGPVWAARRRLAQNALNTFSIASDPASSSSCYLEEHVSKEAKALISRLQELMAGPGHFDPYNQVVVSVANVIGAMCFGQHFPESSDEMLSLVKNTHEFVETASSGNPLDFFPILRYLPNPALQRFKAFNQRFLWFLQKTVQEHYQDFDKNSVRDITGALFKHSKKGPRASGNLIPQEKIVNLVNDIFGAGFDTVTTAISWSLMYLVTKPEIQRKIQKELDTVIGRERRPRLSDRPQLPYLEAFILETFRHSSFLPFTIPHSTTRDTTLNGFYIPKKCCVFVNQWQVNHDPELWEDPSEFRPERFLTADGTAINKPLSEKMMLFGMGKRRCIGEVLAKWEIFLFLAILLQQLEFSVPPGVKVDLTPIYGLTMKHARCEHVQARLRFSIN
On the % scale 0 is the no-effect control and ±100 the full control effect.

| SMILES | AC50 | activity, negative = inhibition |
| --- | --- | --- |
| O=c1c(-c2cccc(Cl)c2)nc2cncnc2n1C1CC1 | 0.631 µM (active) |  |
| O=c1[nH]c2cc(Br)cnc2nc1/C=C(\O)c1ccc(F)cc1 | 0.398 µM (active) |  |
| Cc1ccc2[nH]c3nc(CCCn4ccnc4-c4ccccc4)nnc3c2c1 |  | -11.9% [at 11.4 µM] |
| O=c1ccn([C@@H]2O[C@@H](COP(=O)(O)OP(=O)(O)O)[C@H](O)[C@@H]2O)c(=O)[nH]1 | inactive |  |
| CCN(CC)S(=O)(=O)c1ccc(C(=O)NC2=C(C(=O)OC)SCC2)cc1 | 12.6 µM (active) |  |
| CC(=O)c1ccc(-n2nnnc2SCC(=O)Nc2cccc(NC(=O)c3ccco3)c2)cc1 | 0.501 µM (active) |  |
| CC(C)=NO[C@@H](C)c1cn([C@H](CO)Cc2ccccc2)nn1 |  | -7.23% [at 11.4 µM] and -1.97% [at 11.4 µM] |
| CCOc1cc(CNCCO)cc(Br)c1OCc1ccccc1Cl | 0.158 µM (active) |  |
| COCC(=O)N1CCC2(CC1)CCN(c1ncccn1)CC2 |  | 1.86% |
| CS/C(N)=N/N=C/c1ccc([N+](=O)[O-])cc1 | 14.1 µM (active) |  |
| CCOC(=O)c1cnc(SCCc2ccccc2)nc1N | 25.1 µM (active) |  |
| CCc1ccc(NC(=O)C2CCN(S(=O)(=O)c3c(C)[nH]c(=O)[nH]c3=O)CC2)cc1 |  | -6.06% |
| COC(=O)C(C(=O)OC)C(C[N+](=O)[O-])c1ccc(OC)c(OC)c1 (stereo not given) | inactive |  |
| N#C/C(=C/N1CCOCC1)c1ccccc1 | 0.891 µM (active) |  |
| COC(=O)c1ccc(NC(=S)N2CCN(Cc3cccc(C)c3)CC2)cc1 |  | -18.6% |
| Fc1ccc(C(OCCCc2cnc[nH]2)c2ccc(F)cc2)cc1 | 0.1 µM (active) |  |
| Cc1cccc(C)c1NC(=O)Nc1ccc(S(N)(=O)=O)cc1 |  | -10.8% [at 2.29 µM] |
| CC(C)Cn1c(-c2ccc(Cl)cc2)cnc1SCC(=O)N1CCOCC1 | 12.6 µM (active) |  |
| O=C(O)CCSc1ncnc2nc[nH]c12 |  | -3.4% [at 11.4 µM] |
| O=C(NCCc1ccc(O)cc1)c1ccc(Cl)cc1 | 14.1 µM (active) |  |
| Cc1ccc(S(=O)(=O)N2CCCC(C(=O)NCCCN3CCCCC3C)C2)cc1 (stereo not given) |  | -8.71% |
| Cc1ccc(C)c(-c2nn(-c3cc(N4CCN(CCO)CC4)ccc3[N+](=O)[O-])c(=O)c3ccccc23)c1 |  | -5.68% |
| CC(C)(C)C(=O)Nc1ccnc(-c2cccnc2)n1 | 2.24 µM (active) |  |
| COc1ccc2cc3[n+](cc2c1OC)CCc1cc2c(cc1-3)OCO2 | 5.01 µM (active) |  |

| SMILES | AC50 | activity, negative = inhibition |
| --- | --- | --- |
| COc1ccc(NC(=O)CCOc2ccccc2)cc1 | 3.55 µM (active) |  |
| O=C(O)Cc1ccc2ocnc2c1 |  | 12.6% |
| CCNc1ncc2nc(C)c(=O)n(Cc3cccs3)c2n1 | 2 µM (active) |  |
| COc1ccc(-n2c(=O)c(-c3ccccc3)nc3cnc(N4CCNCC4)nc32)cc1 | 15.8 µM (active) |  |
| COC(=O)CNC(c1ccccc1Cl)c1cc(Br)ccc1NC(=O)CCN1CCOCC1 (stereo not given) |  | -12.6% |
| Cc1cccc(CNc2cc(-c3cccc(NS(C)(=O)=O)c3)ncn2)c1 | 10 µM (active) |  |
| COc1cc(-c2[o+]c3cc(O)cc(O)c3cc2O)cc(O)c1O |  | -19.9% [at 2.29 µM] |
| COc1ccc(-n2c(=O)c(C)nc3cnc(Nc4cccc(OC)c4)nc32)cc1 | 15.8 µM (active) |  |
| COc1ccc(Oc2ncc3ncc(=O)n(Cc4cccs4)c3n2)cc1 | 10 µM (active) |  |
| Cc1ccc(NC(=O)c2cc(Cl)nc3ccccc23)cc1 | 2 µM (active) |  |
| Nc1ccc(-c2sc(N)nc2-c2ccccc2)cc1 | 8.91 µM (active) |  |
| COc1ccc(NC(=O)N2CC3(CCN(C(=O)c4cccn4C)CC3)C2)cc1 |  | -1.16% |
| C=CC1=C[C@@H](O)C2OC2C12OCCCO2 (stereo not given in full) |  | -8.77% [at 11.4 µM] |
| CC(=O)OC[C@H]1O[C@@H](ON=C(C)C)[C@H](OC(C)=O)[C@@H](OC(C)=O)[C@H]1OC(C)=O |  | -5.84% [at 11.4 µM] |
| Nc1nc(=O)c2[nH]cnc2n1O |  | -12.4% [at 11.4 µM] |
| O=C(c1cc(C(F)(F)F)cc(C(F)(F)F)c1)N1CCC2(CCN(Cc3ccccc3)CC2)CC1 |  | -8.02% |
| O=C(N/N=C/c1cccnc1)c1ccc([N+](=O)[O-])cc1 | 5.01 µM (active) |  |
| CCCS(=O)(=O)N1CCCC(C(=O)NCCCOCC)C1 (stereo not given) |  | 9.24% |
| COc1cc(S(C)=O)ccc1-c1nc2ncccc2[nH]1 (stereo not given) | 0.251 µM (active) |  |
| O=C(c1ccco1)N1CCC2(CC1)CN(c1ccccn1)C2 |  | -2.55% |
| CCCNC(=O)OC[C@@H]1O[C@H](CCO/N=C(\C)CCN2CCc3nc(-c4ccccc4)c(-c4ccccc4)cc3C2)C=C[C@@H]1Oc1ccc(OC)cc1 |  | -4.45% [at 11.4 µM] |
| [Cu].[O-]/N=C1/C(=[OH+])Nc2ccccc21.[O-]Nc1c(O)[nH]c2ccccc12 |  | -20.1% [at 2.29 µM] |
| Cn1c(=O)c(-c2ccc(Cl)cc2)nc2cnc(OCc3ccccc3)nc21 | 0.794 µM (active) |  |
| CN1C2C=C(N(CCc3c[nH]c4ccccc34)C(=O)c3ccc(Cl)cc3)CC1CC2 (stereo not given) |  | 14.6% |

| SMILES | AC50 | activity, negative = inhibition |
| --- | --- | --- |
| O=C(CCN1C(=O)c2cccc3cccc(c23)C1=O)N1CCN(Cc2ccc3c(c2)OCO3)CC1 |  | -23.1% |
| O=C(/C=C\c1ccccc1)c1ccccc1O |  | -10.2% [at 11.4 µM] |
| CC(=O)N1CCC2(CCN(Cc3ccccc3)CC2)CC1 |  | -1.26% |
| COc1cc(C2SCCCCCCCCCCSC(c3ccc(O)c(OC)c3)SCCCCCCCCCCS2)ccc1O (stereo not given) |  | -6.91% [at 2.29 µM] |
| CN(C)c1ncnc2ccc(-c3ccccc3C(F)(F)F)cc12 | 0.631 µM (active) |  |
| COC(=O)N1CCC2(CCCN(Cc3ccccc3OC)C2)CC1 |  | -13.1% |
| COc1ccc(CNc2ccnc(-c3ccccc3Cl)n2)c(OC)c1 | 5.01 µM (active) |  |
| Cc1c(NC(=O)CCCOc2ccccc2)cccc1[N+](=O)[O-] | 12.6 µM (active) |  |
| CC(=O)Nc1c(S(=O)(=O)c2ccccc2)c2nc3ccccc3nc2n1Cc1ccccc1 |  | -16% |
| COc1ccc(CC(=O)Nc2ccc(-c3nnc(-c4ccccc4)o3)cc2)cc1 |  | -1.05% |
| COc1ccccc1Nc1nc(-c2sc(NC(=O)c3ccccc3)nc2C)cs1 |  | -22.6% |
| CC(C)(C)NS(=O)(=O)c1ccc(NS(=O)(=O)c2ccc(F)cc2)cc1 |  | 8.66% |
| CCOC(=O)c1c(NC(=O)c2ccc(N3CCOCC3)c([N+](=O)[O-])c2)sc(C)c1C |  | 2.45% |
| Cc1ccc(C(=O)/C=C/c2c[nH]c3ccccc23)cc1 | 5.62 µM (active) |  |
| Cc1ccc([N+](=O)[O-])cc1NC(=S)NC(=O)C(C)(C)C | 0.2 µM (active) |  |
| COc1c(O[C@H]2O[C@@H](CO)[C@@H](O)[C@@H](O)[C@@H]2O)cc2c(c1OC)-c1ccc(SC)c(=O)cc1[C@H](NC(C)=O)CC2 |  | -16.7% [at 25.6 µM] |
| O=C(O)c1c2c(c(O)c3c1CN(C1CCCCC1)CO3)OCN(C1CCCCC1)C2 |  | 3.18% [at 11.4 µM] |
| C=CCN=C1CC(C)(C)CC(=O)/C1=C(\O)c1ccccc1 |  | 3.8% |
| Cc1ccc(S(=O)(=O)NC(=O)c2cccn2C)cc1 |  | -17.6% |
| COc1cc(C2C(C(=O)c3ccc(C)o3)=C(O)C(=O)N2CCc2ccccc2)ccc1O (stereo not given) |  | -18.9% |
| CC(C)CN1CCCC2(CCN(C(=O)c3cnccn3)CC2)C1 |  | -9.34% |
| Cn1cc(C2=C(c3ccc(Cl)cc3Cl)C(=O)NC2=O)c2ccccc21 | 3.16 µM (active) |  |
| COC(=O)CSc1cc(C(F)(F)F)nc(-c2ccccn2)n1 | 0.708 µM (active) |  |
| Cc1cc2c(cc1S(N)(=O)=O)S(=O)(=O)CCC2 |  | -16.8% [at 25.6 µM] |

| SMILES | AC50 | activity, negative = inhibition |
| --- | --- | --- |
| O=[N+]([O-])c1ccc(C2=Nn3c(nnc3-c3ccc(Cl)cc3)SC2)o1 | 0.158 µM (active) |  |
| Cc1ccc(C(=O)NC(=S)NCC2CCCO2)cc1 (stereo not given) | 7.08 µM (active) |  |
| O=C(Nc1cccc(OC(=O)c2cccnc2)c1)c1cccnc1 | 7.08 µM (active) |  |
| CN[C@@H](c1ccncc1)[C@@H](NC)c1ccncc1 |  | -13.3% [at 11.4 µM] |
| CCn1c(-c2nonc2NC(=O)c2ccccc2)nc2ccccc21 | 0.891 µM (active) |  |
| CN1C(=O)C[C@H](c2ccccc2)C1=O |  | -13.8% [at 25.6 µM] |
| COc1ccc(NC(=O)CSc2nnc(CNC(=O)c3ccco3)n2-c2ccccc2OC)cc1 |  | -12.4% |
| Cc1cc(C)n(-c2nc(Nc3ccccc3C)nc(-n3nc(C)cc3C)n2)n1 |  | -29.6% |
| CC(C)NC(=O)N1CCCC2(CCN(C(=O)c3cccc(F)c3)CC2)C1 |  | 19% |
| O=C(NNC(=O)c1ccncc1)c1ccncc1 |  | -7.18% [at 11.4 µM] |
| N#CCSc1nc(N)c(C#N)c(C2CCCCC2)c1C#N | 10 µM (active) |  |
| CCOC(=O)CSC1=C(C#N)C(c2sccc2C)CC(=O)N1 (stereo not given) | 20 µM (active) |  |
| COC(=O)C1=C(C)N=C2SC(C)C(=O)N2C1/C=C/c1ccccc1 (stereo not given) |  | -17.6% |
| CO[C@@H]1/C=C\CC(=O)N[C@@H](C)C(=O)OC[C@@H](OC)[C@H](C)CCCC(=O)OC[C@H]1C |  | 0.281% [at 11.4 µM] |
| CC1(CCC(=O)OC2CCCCC2)OCCO1 |  | -7.12% [at 11.4 µM] |
| Clc1ccc(CCNc2nc3ccccc3s2)cc1 | 11.2 µM (active) |  |
| CC(C)(C)CC(C)(C)c1ccc(O)c(C[N+](C)(C)[O-])c1 |  | -17.9% [at 2.29 µM] |
| Cc1cc(C)n(CC(=O)N/N=C/c2ccco2)n1 |  | -5.36% |
| c1ccc2c(c1)CCCc1cc(NCCN3CCOCC3)nnc1-2 |  | -10.5% [at 25.6 µM] |
| O=C(C1CCN(S(=O)(=O)c2cccc3nsnc23)CC1)N1CCN(c2ccccc2F)CC1 |  | -7.12% |
| O=C(NC(=S)N(CCCCO)C1CCCCC1)c1sc2ccccc2c1Cl | 1.26 µM (active) |  |
| CCS(=O)(=O)N1CCC(C(=O)NCCCN2CCCC2)CC1 |  | 15% |
| COc1ccc(N2CC(C(=O)OCC(=O)c3cccc(OC)c3)CC2=O)cc1 (stereo not given) | 20 µM (active) |  |
